# Results taken from PubChem BioAssay AID1159580 (chemical genetic matrix, 2015).
# The campaign covered roughly 5,500 compounds. About 2,000 (36%) were called active. Another 18% or so got no clear call; they are omitted. This is one part of the list. Unmarked numbers belong to inactive results. Cut-off read from the data, not from the text of the source: active = normalized growth mostly below about 0.91 (no sharp cut-off); inconclusive = no clear call, values can overlap the other calls; inactive = mostly above about 0.92.
# Assay: chemical genetic growth profiling, strain panel (AID 1159580);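 note: tested at 20 µM; growth read once vehicle control cultures reached saturation at 30 °C; 1 = growth at the plate median or of vehicle wells; lower values mean less growth of the strain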
# Conditions: growth OD
structure (smiles),measurement,setting,value
O=C(OC[C@H]1O[C@H](OC(=O)c2cc(O)c(O)c(OC(=O)c3cc(O)c(O)c(O)c3)c2)[C@H](OC(=O)c2cc(O)c(O)c(OC(=O)c3cc(O)c(O)c(O)c3)c2)[C@@H](OC(=O)c2cc(O)c(O)c(OC(=O)c3cc(O)c(O)c(O)c3)c2)[C@@H]1OC(=O)c1cc(O)c(O)c(OC(=O)c2cc(O)c(O)c(O)c2)c1)c1cc(O)c(O)c(OC(=O)c2cc(O)c(O)c(O)c2)c1,normalized growth,"S. cerevisiae deletion strains, locus YJR075W, strain HOC1, hits give low values",0.104 (active)
same,normalized growth,"S. cerevisiae deletion strains, locus YKL009W, strain mrt4, hits give low values",0.125 (active)
same,normalized growth,"S. cerevisiae deletion strains, locus YKL068W, hits give low values",0.082 (active)
same,normalized growth,"S. cerevisiae deletion strains, locus YKL085W, strain MDH1 (second series), hits give low values",0.0765 (active)
same,normalized growth,"S. cerevisiae deletion strains, locus YKL085W, strain MDH1, hits give low values",0.0765 (active)
same,normalized growth,"S. cerevisiae deletion strains, locus YKL160W, strain elf1, hits give low values",0.761 (active)
same,normalized growth,"S. cerevisiae deletion strains, locus YKL190W, strain CNB1, hits give low values",0.0756 (active)
same,normalized growth,"S. cerevisiae deletion strains, locus YKR001C, strain vps1, hits give low values",0.101 (active)
same,normalized growth,"S. cerevisiae deletion strains, locus YKR026C, strain gcn3, hits give low values",1.03
same,normalized growth,"S. cerevisiae deletion strains, locus YKR091W, strain srl3, hits give low values",0.968
same,normalized growth,"S. cerevisiae deletion strains, locus YLL001W, strain dnm1, hits give low values",0.693 (active)
same,normalized growth,"S. cerevisiae deletion strains, locus YLL026W, hits give low values",0.689 (active)
same,normalized growth,"S. cerevisiae deletion strains, locus YLL041C, strain sdh2, hits give low values",0.951
same,normalized growth,"S. cerevisiae deletion strains, locus YLR027C, strain aat2, hits give low values",0.82 (active)
same,normalized growth,"S. cerevisiae deletion strains, locus YLR039C, strain RIC1, hits give low values",0.131 (active)
same,normalized growth,"S. cerevisiae deletion strains, locus YLR058C, strain SHM2, hits give low values",0.0679 (active)
same,normalized growth,"S. cerevisiae deletion strains, locus YLR102C, strain apc9, hits give low values",0.0965 (active)
same,normalized growth,"S. cerevisiae deletion strains, locus YLR113W, strain HOG1, hits give low values",1.08
same,normalized growth,"S. cerevisiae deletion strains, locus YLR221C, strain rsa3, hits give low values",0.785 (active)
same,normalized growth,"S. cerevisiae deletion strains, locus YLR258W, strain gsy2, hits give low values",0.807 (active)
same,normalized growth,"S. cerevisiae deletion strains, locus YLR262C, strain YPT6 (second series), hits give low values",0.596 (active)
same,normalized growth,"S. cerevisiae deletion strains, locus YLR262C, strain YPT6, hits give low values",0.149 (active)
same,normalized growth,"S. cerevisiae deletion strains, locus YLR268W, strain sec22, hits give low values",0.115 (active)
same,normalized growth,"S. cerevisiae deletion strains, locus YLR320W, strain mms22, hits give low values",0.777 (active)
same,normalized growth,"S. cerevisiae deletion strains, locus YLR330W, strain CHS5, hits give low values",0.0805 (active)
same,normalized growth,"S. cerevisiae deletion strains, locus YLR342W, strain FKS1 (second series), hits give low values",0.119 (active)
same,normalized growth,"S. cerevisiae deletion strains, locus YLR342W, strain FKS1, hits give low values",0.662 (active)
same,normalized growth,"S. cerevisiae deletion strains, locus YLR357W, strain rsc2, hits give low values",0.656 (active)
same,normalized growth,"S. cerevisiae deletion strains, locus YLR370C, strain arc18, hits give low values",0.334 (active)
same,normalized growth,"S. cerevisiae deletion strains, locus YLR371W, strain rom2, hits give low values",0.0958 (active)
same,normalized growth,"S. cerevisiae deletion strains, locus YLR384C, strain iki3, hits give low values",0.784 (active)
same,normalized growth,"S. cerevisiae deletion strains, locus YLR418C, strain cdc73, hits give low values",0.159 (active)
same,normalized growth,"S. cerevisiae deletion strains, locus YML016C, strain PPZ1, hits give low values",0.0844 (active)
same,normalized growth,"S. cerevisiae deletion strains, locus YML032C, strain rad52, hits give low values",0.103 (active)
same,normalized growth,"S. cerevisiae deletion strains, locus YML120C, strain ndi1, hits give low values",0.617 (active)
same,normalized growth,"S. cerevisiae deletion strains, locus YML124C, strain tub3, hits give low values",0.0933 (active)
same,normalized growth,"S. cerevisiae deletion strains, locus YMR058W, strain fet3, hits give low values",0.901 (active)
same,normalized growth,"S. cerevisiae deletion strains, locus YMR078C, strain ctf18, hits give low values",0.106 (active)
same,normalized growth,"S. cerevisiae deletion strains, locus YMR125W, strain sto1, hits give low values",1.04
same,normalized growth,"S. cerevisiae deletion strains, locus YMR129W, hits give low values",0.921 (active)
same,normalized growth,"S. cerevisiae deletion strains, locus YMR205C, strain PFK2, hits give low values",0.721 (active)
same,normalized growth,"S. cerevisiae deletion strains, locus YMR223W, strain ubp8, hits give low values",0.0998 (active)
same,normalized growth,"S. cerevisiae deletion strains, locus YMR231W, strain pep5, hits give low values",0.148 (active)
same,normalized growth,"S. cerevisiae deletion strains, locus YMR263W, strain SAP30, hits give low values",0.0929 (active)
same,normalized growth,"S. cerevisiae deletion strains, locus YMR307W, strain GAS1, hits give low values",0.175 (active)
same,normalized growth,"S. cerevisiae deletion strains, locus YNL067W, strain RPL9B, hits give low values",0.0835 (active)
same,normalized growth,"S. cerevisiae deletion strains, locus YNL071W, strain lat1, hits give low values",0.88 (active)
same,normalized growth,"S. cerevisiae deletion strains, locus YNL128W, strain TEP1, hits give low values",0.0962 (active)
same,normalized growth,"S. cerevisiae deletion strains, locus YNL153C, strain GIM3, hits give low values",0.086 (active)
same,normalized growth,"S. cerevisiae deletion strains, locus YNL183C, strain NPR1, hits give low values",0.988
same,normalized growth,"S. cerevisiae deletion strains, locus YNL209W, strain ssb2, hits give low values",0.363 (active)
same,normalized growth,"S. cerevisiae deletion strains, locus YNL233W, strain BNI4, hits give low values",0.0934 (active)
same,normalized growth,"S. cerevisiae deletion strains, locus YNL248C, strain rpa49, hits give low values",0.922
same,normalized growth,"S. cerevisiae deletion strains, locus YNL250W, strain rad50, hits give low values",0.0969 (active)
same,normalized growth,"S. cerevisiae deletion strains, locus YNL271C, strain bni1, hits give low values",0.0916 (active)
same,normalized growth,"S. cerevisiae deletion strains, locus YNL298W, strain CLA4, hits give low values",0.0929 (active)
same,normalized growth,"S. cerevisiae deletion strains, locus YNL307C, strain MCK1, hits give low values",0.102 (active)
same,normalized growth,"S. cerevisiae deletion strains, locus YNL322C, strain KRE1 (second series), hits give low values",0.853 (active)
same,normalized growth,"S. cerevisiae deletion strains, locus YNL322C, strain KRE1, hits give low values",0.0735 (active)
same,normalized growth,"S. cerevisiae deletion strains, locus YNR049C, strain mso1, hits give low values",0.944
same,normalized growth,"S. cerevisiae deletion strains, locus YNR052C, strain pop2, hits give low values",0.0934 (active)
same,normalized growth,"S. cerevisiae deletion strains, locus YOL006C, strain TOP1, hits give low values",0.155 (active)
same,normalized growth,"S. cerevisiae deletion strains, locus YOL012C, strain htz1",0.275
same,normalized growth,"S. cerevisiae deletion strains, locus YOL147C, strain pex11, hits give low values",0.0861 (active)
same,normalized growth,"S. cerevisiae deletion strains, locus YOR001W, strain rrp6, hits give low values",0.663 (active)
same,normalized growth,"S. cerevisiae deletion strains, locus YOR061W, strain CKA2, hits give low values",0.065 (active)
same,normalized growth,"S. cerevisiae deletion strains, locus YOR069W, strain VPS5, hits give low values",0.0788 (active)
same,normalized growth,"S. cerevisiae deletion strains, locus YOR070C, strain gyp1, hits give low values",0.404 (active)
same,normalized growth,"S. cerevisiae deletion strains, locus YOR080W, strain dia2, hits give low values",0.349 (active)
same,normalized growth,"S. cerevisiae deletion strains, locus YOR083W, strain WHI5, hits give low values",0.695 (active)
same,normalized growth,"S. cerevisiae deletion strains, locus YOR106W, strain vam3, hits give low values",0.425 (active)
same,normalized growth,"S. cerevisiae deletion strains, locus YOR136W, strain idh2, hits give low values",0.108 (active)
same,normalized growth,"S. cerevisiae deletion strains, locus YOR144C, strain elg1, hits give low values",0.0856 (active)
same,normalized growth,"S. cerevisiae deletion strains, locus YOR184W, strain ser1, hits give low values",0.124 (active)
same,normalized growth,"S. cerevisiae deletion strains, locus YOR231W, strain MKK1, hits give low values",1.04
same,normalized growth,"S. cerevisiae deletion strains, locus YOR265W, strain rbl2, hits give low values",0.845 (active)
same,normalized growth,"S. cerevisiae deletion strains, locus YOR270C, strain vph1, hits give low values",0.438 (active)
same,normalized growth,"S. cerevisiae deletion strains, locus YOR290C, strain snf2, hits give low values",0.169 (active)
same,normalized growth,"S. cerevisiae deletion strains, locus YOR316C, strain cot1, hits give low values",0.0869 (active)
same,normalized growth,"S. cerevisiae deletion strains, locus YPL051W, strain arl3, hits give low values",0.565 (active)
same,normalized growth,"S. cerevisiae deletion strains, locus YPL055C, strain LGE1, hits give low values",0.103 (active)
same,normalized growth,"S. cerevisiae deletion strains, locus YPL078C, strain atp4, hits give low values",0.582 (active)
same,normalized growth,"S. cerevisiae deletion strains, locus YPL106C, strain sse1, hits give low values",0.829 (active)
same,normalized growth,"S. cerevisiae deletion strains, locus YPL240C, strain hsp82, hits give low values",0.889 (active)
same,normalized growth,"S. cerevisiae deletion strains, locus YPL241C, strain CIN2, hits give low values",0.0787 (active)
same,normalized growth,"S. cerevisiae deletion strains, locus YPL256C, strain CLN2, hits give low values",1.14
same,normalized growth,"S. cerevisiae deletion strains, locus YPR119W, strain clb2, hits give low values",0.0923 (active)
same,normalized growth,"S. cerevisiae deletion strains, locus YPR141C, strain kar3, hits give low values",0.096 (active)
same,normalized growth,"S. cerevisiae deletion strains, locus YPR163C, strain tif3, hits give low values",0.102 (active)
same,normalized growth,"S. cerevisiae deletion strains, locus YPR167C, strain met16, hits give low values",0.0927 (active)
same,normalized growth,"S. cerevisiae deletion strains, strain wtn01, hits give low values",0.0926 (active)
same,normalized growth,"S. cerevisiae strains, strain wild type, hits give low values",0.0831 (active)
